NPC1 promoter act – activates the NPC1 promoter; Huh7 NPC1 promoter luciferase reporter, 24 h; Potency, µM (titrated, usually from 9.22 µM), without a hit: at the highest dose activation, usual class: activators; actives 2.4% (n = 320,000); note: % of control where 0% means no effect; nearly all actives have a fitted effect of over 60% in size
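Luminescence from an NPC1 promoter-driven luciferase reporter in stably transfected Huh7 cells was measured after 24 h compound treatment at 37 °C, followed by 10 min ambient incubation with luciferase detection reagent.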
ELG1 repair inh – ELG1-dependent DNA repair inhibition. HEK293T ELG1-luciferase reporter, luminescence, 16 h; DNA damage induced by 5-fluorouridine. actives 2.3% (n = 330,000). Potency, µM (top dose mostly 46.1 µM), for inactives: at the highest dose activity change, negative = inhibition, most hits filed as inhibitors. AID 504467; note: % is set by controls: 0 for no effect and ±100 for the full control effect; nearly all actives have a fitted effect of over 55% in size
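HEK293T cells expressing luciferase-tagged ELG1 (2,000/well) received 5-Fluorouridine plus compound or DMSO for 16 hr at 37 °C. Luciferase was read by ONE-Glo luminescence after 30 min at room temperature.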
ELG1 genotox – induces genotoxicity in HEK293T cells with luciferase-tagged ELG1; AID 504466; actives 1.3% (n = 330,000); HEK293T ELG1-luciferase reporter, luminescence, 16 h; Potency, µM (series often up to 46 µM), for inactives: top-dose activity change, positive = activation, hits mostly activators; note: % of control where 0% means no effect; nearly all actives have a fitted effect of over 60% in size
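Screening used a luciferase reporter fused to human ELG1 in HEK293T cells. Luminescence was read on a CCD plate imager after 16 hr exposure and 30 min ONE-Glo incubation.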
SMN2 splice enh – SMN2 splice variant enhancement; HEK293 SMN2-luciferase splicing reporter, luminescence, 30-36 h; Potency, µM (series often up to 46.1 µM), for inactives: at the top dose activity change, positive = activation, usual class: activators; actives 2.8% (n = 210,000); AID 1458; note: % of control where 0% means no effect; nearly all actives have a fitted effect of over 55% in size
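HEK293 cells carry an SMN2 minigene-luciferase reporter in which exon 7 inclusion puts luciferase in frame. Cells were seeded at 2000 cells/well, attached for 10-12 hours, then exposed to compounds for 30-36 hours at 37C before ONE-Glo luminescence.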
Rab9 prom act – Rab9 promoter activation | Huh7 Rab9 promoter-luciferase reporter, luminescence, 24 h | Potency, µM (series often up to 9.22 µM), without a hit: at the highest dose activation, negative = inhibition, most hits filed as activators | actives 2.8% (n = 320,000) | AID 485297; note: % of control where 0% means no effect; nearly all actives have a fitted effect of over 60% in size
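Stable Rab9-luc Huh7, 1500 cells/well, 2 h settle; cmpd in DMSO, 24 h, 37 °C/5% CO2; luciferase reagent 10 min RT; luminescence.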
FLuc counter – inhibits or activates purified firefly luciferase, miR-21 counter-screen; AID 588342; purified FLuc, Km substrates, luminescence inhibition; actives 6.9% (n = 360,000); Potency, µM (highest dose often 57.5 µM), inactives show top-dose activity change, negative = inhibition, hits mostly inhibitors;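 note: plate controls were vehicle for no effect and reference inhibitor for full effect; nearly all actives have a fitted effect of over 55% in size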
Target sequence (P08659 whole entry, looked up): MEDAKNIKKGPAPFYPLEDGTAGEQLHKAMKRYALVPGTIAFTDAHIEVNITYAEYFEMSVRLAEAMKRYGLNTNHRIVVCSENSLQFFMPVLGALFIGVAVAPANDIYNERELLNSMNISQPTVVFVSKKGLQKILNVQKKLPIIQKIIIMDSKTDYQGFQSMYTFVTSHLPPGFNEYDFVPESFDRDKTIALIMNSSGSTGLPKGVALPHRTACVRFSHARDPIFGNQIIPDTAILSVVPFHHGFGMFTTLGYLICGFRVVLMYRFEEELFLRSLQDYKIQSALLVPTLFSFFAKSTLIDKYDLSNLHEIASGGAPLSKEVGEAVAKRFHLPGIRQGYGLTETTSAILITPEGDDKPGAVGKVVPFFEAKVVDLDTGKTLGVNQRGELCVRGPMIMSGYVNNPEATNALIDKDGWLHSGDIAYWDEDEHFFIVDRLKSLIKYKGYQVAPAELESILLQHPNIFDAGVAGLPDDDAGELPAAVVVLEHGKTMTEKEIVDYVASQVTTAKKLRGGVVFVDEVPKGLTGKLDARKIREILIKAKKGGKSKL
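Purified P. pyralis luciferase (10nM final) with 10uM D-luciferin and 10uM ATP (Km levels) in 50mM Tris acetate pH 7.5, 10mM Mg acetate, 0.01% Tween-20, 0.05% BSA; qHTS 6-point titration, ~60 µM downward; luminescence read.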
* = called active by the depositor; ? = inconclusive; nt = no result shown; [ ] = remark or other dose. This is a sample that favours compounds with a hit; in the whole collection about 9.4% have one here. Calls come from the whole dose curve; as a rule, active = well fitted curve in the direction sought with a large enough effect; inconclusive = small, poorly fitted or top-dose-only effect, or another doubt; inactive = no such curve, though single readings can be large; an effect the other way counts as inactive or inconclusive. Potency is the fitted concentration of half-maximal effect.

SMILES	NPC1 promoter act	ELG1 repair inh	ELG1 genotox	SMN2 splice enh	Rab9 prom act	FLuc counter
CC(=O)Cn1cnc2c(cnn2-c2ccc(C)c(C)c2)c1=O	3.2µM*	?	?	nt	1.6µM*	24µM*
Clc1ccc(-c2cc(CSc3ccccc3)on2)cc1	4.5µM*	?	?	13µM*	3.2µM*	2.4µM*
COc1ccc(-c2[nH]ncc2/C=N\NC(=O)c2ccc(C(C)(C)C)cc2)cc1OC	1%	-24%	3%	?	4%	1.3µM*
COc1ccc2c(=O)c(C(=O)NCCc3ccccc3)c[nH]c2c1	?	?	11%	nt	?	17µM*
Cc1ccc2c(c1)c1c(c(=O)n(-c3cccc(Cl)c3)c(=O)n1CC(=O)Nc1c(C)cccc1C)n2C	nt	nt	nt	-1%	nt	-1%
CC(C)(C)c1cc(C(=O)N/N=C/c2ccc(-c3ccccc3[N+](=O)[O-])o2)n[nH]1	18%	?	-3%	nt	9%	21µM*
O=C(c1cc(Cl)nc2ccccc12)N1CCN(S(=O)(=O)c2cccc(F)c2)CC1	2%	1%	-11%	nt	2%	1%
CCOc1ccccc1Nc1nc(-c2cccc(Cl)c2)c2c(n1)-c1ccccc1OC2	nt	nt	nt	nt	nt	11µM*
COc1cccc(NC(=O)c2cc3ccccc3oc2=O)c1	1.4µM*	?	0.92µM*	nt	2.5µM*	0.24µM*
CCOC(=O)c1c(NCC2CCCO2)c2ccccc2[nH]c1=O (stereo not drawn)	3%	-21%	2%	10%	19%	-3%
Cc1ccc(CN(C(=O)COc2cccc([N+](=O)[O-])c2)c2ccccn2)o1	nt	nt	nt	nt	nt	1%
CCCCCCCCCCCCCCCCCCOC[C@H](COP(=O)([O-])OCC[N+](C)(C)C)OC(C)=O	nt	nt	nt	-6%	nt	nt
Cc1nn(Cc2ccccc2Cl)c2sc(C(=O)Nc3ccccc3N3CCOCC3)cc12	-3%	23µM*	-11%	-59%	-4%	-1%
COc1ccc(N/N=C(\C#N)C(=O)NCCc2ccc(OC)c(OC)c2)cc1	-1%	-23%	8%	nt	2%	-12%
CCn1cnc2cc(NS(=O)(=O)c3ccc(OC)c(OC)c3)ccc21	0%	-15%	0%	nt	-2%	-1%
Cc1ccccc1/C(N)=N/OC(=O)c1cccs1	-1%	?	?	-3%[1.84 µM]	18%	6.7µM*
COc1ccc2[nH]cc(CCN=C(NC(=O)c3ccccc3F)Nc3nc(C)cc(C)n3)c2c1	nt	nt	nt	35µM*	nt	1%
NCCCC[C@@H](C(=O)N1CCNCC1)n1cc([C@@H](N)CC(N)=O)nn1	0%	7%	3%	nt	-1%	-2%
COc1ccccc1Nc1cc(C(=O)NCc2cccnc2)c2ccccc2n1	-2%	11%	0%	nt	4%	8.5µM*
O=C(OCc1nc2ccccc2s1)c1cc2ccccc2oc1=O	11%	?	?	-2%	4%	19µM*
CC(C)Oc1ccc(CNC(=O)c2ccc3c(c2)nc2n3CCCCC2)cc1	nt	nt	nt	nt	nt	9.5µM*
O=C1N/C(=N/Nc2ccccc2)S/C1=C\c1ccccc1	10%	28%	10%	?	10%	13µM*
COc1cccc(NS(=O)(=O)c2ccc3[nH]cc(C(=O)NC(C)c4ccccc4)c(=O)c3c2)c1 (stereo not drawn)	nt	nt	nt	-91%	nt	?
CCOc1ccccc1Nc1nc(-c2cccnc2)cs1	-2%	-2%	-6%	nt	6%	?
O=C(NCCc1ccccn1)c1cc(-c2ccccc2Cl)nc2ccccc12	1%	?	-2%	-49%	9%	5%
SMILES	NPC1 promoter act	ELG1 repair inh	ELG1 genotox	SMN2 splice enh	Rab9 prom act	FLuc counter
CC(C)Cn1c(N)c(C(=O)COC(=O)c2cccc(F)c2)c(=O)n(C)c1=O	1%	?	-4%	-29%	-4%	3%
Cc1cccc(-n2c(C)cc(C=C(C#N)C#N)c2C)c1	-1%	20%	3%	-15%	-1%	1%
Cc1cc(C(=O)COC(=O)c2ccc[nH]c2=O)c(C)n1C	22%	?	?	-28%	30%	9.5µM*
Cc1cc(C(=O)N/N=C/c2ccc(O)c([N+](=O)[O-])c2)n[nH]1	-4%	?	-2%	-6%	-5%	?
COc1ccc(CN[C@H](C)C(=O)O)cc1	nt	nt	nt	2%[9.22 µM]	nt	nt
Cc1ccc2sc(-c3ccc(NC(=O)/C=C\C(=O)O)cc3)nc2c1	?	?	?	7.1µM*	2.8µM*	0.95µM*
O=C(O)c1ccc(N/C(=N\S(=O)(=O)c2ccc(Cl)cc2)c2ccccc2)cc1	-3%	?	2%	nt	-1%	-18%
CC1C(O)=C(c2nc3ccccc3[nH]2)C(=N)N1c1ccccc1 (stereo not drawn)	26%	?	?	26%	21%	17µM*
COc1ccccc1OCCCn1c(=O)oc2ccccc21	4%	?	8%	16%	1%	?
NC(=O)c1ccccc1N/C=C/C(=O)c1ccco1	?	?	5.2µM*	11µM*	3.2µM*	9.5µM*
COc1ccc(C(=O)NCCn2cc(SCc3cc(C)ccc3C)c3ccccc32)cc1	nt	nt	nt	-51%	nt	-10%
Cc1nc2sccn2c1-c1nc(-c2cc3ccccc3o2)cs1	7%	8%	0%	-14%	-8%	?
COc1ccc(-c2cnnc(N/N=C/c3ccc(OC)c(OC)c3)n2)cc1	6%	?	-2%	nt	0%	2.7µM*
CN1C(=O)/C(=C/c2ccc(C(=O)Nc3ccc(O)cc3C(=O)O)cc2)SC1=S	3%	?	0%	nt	2%	21µM*
O=C(c1cc(-c2ccc3c(c2)OCO3)on1)N1CCN(c2ccccc2)CC1	2.8µM*	?	?	-27%	?	3.8µM*
O=S(=O)(c1ccc(Cl)c(NC(=S)N/N=C/c2c(F)cccc2F)c1)N1CCOCC1	-4%	?	2%	nt	-5%	4%
CCOc1cccc2cc(C(=O)NCc3ccc(C)cc3)c(=N)oc12	-5%	5%	3%	nt	-3%	15µM*
COc1ccc(-n2c(C)cc(C(=O)CCl)c2C)cc1	-19%	28%	?	0%	-38%	-9%
C/C(=N\OCc1cccc(C(=O)O)c1)c1ccc(Cl)cc1	?	?	?	nt	0.089µM*	0.095µM*
CCCCOc1cccc(C(=O)N(Cc2sccc2C)C2CCS(=O)(=O)C2)c1 (stereo not drawn)	nt	nt	nt	-26%	nt	-8%
COc1ccc(NC(=O)CC2C(=O)N(c3ccc(C)cc3)C(=O)N2C2CCCC2)cc1 (stereo not drawn)	nt	nt	nt	nt	nt	-2%
O=C(N/N=C/c1ccccc1F)c1cccc(NC(=O)c2ccccc2Cl)c1	19%	4%	7%	nt	17%	13µM*
NC(=O)CN1C(=O)C(=O)N(Cc2cccc(C(F)(F)F)c2)C1=O	2%	?	1%	nt	-4%	0%

Compound activity from PubChem.
